Screening data from PubChem BioAssay.
Shiga toxin inh: A qHTS for Small Molecule Inhibitors of Shiga Toxin | Vero cells, Shiga toxin protein synthesis inhibition reporter | inhibition, % at 38.7 µM | actives 9.2% (n = 290,000) | AID 2315, 2010; in the data active = inhibition mostly above about 28%, no sharp cut-off; inactive = mostly below about 43%; note: 0% is about no effect
Cycloheximide cs: Cycloheximide Counterscreen for Small Molecule Inhibitors of Shiga Toxin | cell reporter, cycloheximide protein synthesis inhibition counterscreen | max response, % | actives 12% (n = 300,000) | AID 2314, 2010; in the data active = max response mostly above about 13%, no sharp cut-off; inactive = mostly below about 14%; note: read at 38.3 µM for the half of the compounds with a filed dose; 0% is about no effect
AMA1 RON2 block: qHTS for Inhibitors of AMA1-RON; Towards Development of Antimalarial Drug Lead: Primary Screen. actives 0.2% (n = 360,000). AlphaScreen AMA1-biotinylated RON2 peptide binding. Plasmodium falciparum AMA1 (3D7) - RON2 peptide interaction. Potency, µM (series often up to 58.2 µM), for the others: at the highest dose activity change, negative = inhibition, usual class: inhibitors;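 note: potency is the fitted concentration of half-maximal effect; 0% = vehicle wells and -100% = peptide control; nearly all actives have a fitted effect of over 45% in size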
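AMA1 (3D7) with his tag at 25 nM final met compounds first, then biotinylated RON2 peptide at 25 nM; detection used donor plus acceptor beads, 10 µg/mL apiece, read by AlphaScreen after 30 min at room temperature.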
Pf growth 96h: Primary qHTS for delayed death inhibitors of the malarial parasite plastid, 96 hour incubation. P. falciparum luciferase reporter growth, 96 h. Potency, µM (doses to about 28.7 µM), without a hit: at the top dose activity change, negative = inhibition, hits mostly inhibitors. actives 6.9% (n = 320,000). AID 504834, 2011; note: potency is the fitted concentration of half-maximal effect; % is set by controls: 0 for no effect and ±100 for the full control effect
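Two-generation exposure (96 h) targets delayed-death phenotype. Reporter parasites carrying integrated firefly luciferase, in red cells at 2% hematocrit and 0.05% parasitemia final, kept at 37 C, 5% CO2; luminescence loss indicates inhibition.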
Pf growth 48h: Primary qHTS for delayed death inhibitors of the malarial parasite plastid, 48 hour incubation | AID 504832, 2011 | Potency, µM (titrated, usually from 28.7 µM), without a hit: top-dose activity change, negative = inhibition, usual class: inhibitors | actives 5.9% (n = 310,000) | P. falciparum luciferase growth in erythrocytes, 48 h; note: potency is the fitted concentration of half-maximal effect; % is set by controls: 0 for no effect and ±100 for the full control effect
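Cell-based growth assay: transgenic P. falciparum expressing firefly luciferase, cultured in red cells within RPMI 1640 containing 0.5% w/v Albumax, 24 mM bicarbonate and gentamycin. A drop in luciferase activity indicates inhibition.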
SARS PLpro yeast: qHTS of Yeast-based Assay for SARS-CoV PLP; S. cerevisiae expressing SARS-CoV PLpro, growth rescue; Potency, µM (titrated, usually from 32.9 µM), for the others: at the highest dose activity, positive = growth rescue, most hits filed as activators; actives 0.19% (n = 330,000); calls by dose curve; note: potency is the fitted concentration of half-maximal effect; 0% is about no effect; nearly all actives have a fitted effect of over 55% in size
An asterisk follows results filed as active; i = inactive; ? = inconclusive; · = no result given; [ ] = remark or other dose. Compounds with a hit are over-represented: about 19% of the library has one in this group of screens. Unless noted, calls come from the whole dose curve; as a rule, active = well fitted curve in the direction sought with a large enough effect; inconclusive = small, poorly fitted or top-dose-only effect, or another doubt; inactive = no such curve, though single readings can be large; an effect the other way counts as inactive or inconclusive.

SMILES	Shiga toxin inh	Cycloheximide cs	AMA1 RON2 block	Pf growth 96h	Pf growth 48h	SARS PLpro yeast
COc1ccccc1NC(=O)NC(N)=O	-2.0	3.2	17.8%	·	21.1%	8.5%
Cc1ccc2nc(N3CCN(C)CC3)[nH]c2c1	67.4*	48.0*	1.2%	?	99.4%	2.0%
COc1ccc(OC)c(C2(O)CSC(=Nc3cccnc3)N2Cc2ccco2)c1 (stereo not given)	-2.2	4.9	-22.8%	4.65µM*	11.7µM*	-4.3%
CCOC(=O)C1(Cc2ccc(Cl)cc2)CCN(C(=O)c2sc(C)nc2C)CC1	19.6	-6.6	-10.2%	?	?	0.1%
Cc1ccc(C(=O)NC(=S)Nc2cccc(NC(=O)c3ccccc3)c2)cc1[N+](=O)[O-]	6.6	3.3	28.9%	39.9%	23.5%	2.7%
COc1nccnc1NS(=O)(=O)c1ccc(NCc2cc(Br)ccc2O)cc1	57.1*	37.1*	2.5%	3.2%	?	-1.9%
O=C(Nc1ccc(N2CCCCC2)cc1)c1cccnc1	129.2*	22.0*	-4.4%	?	113.0%	6.1%
CCCN1CCC(NC(=O)CCc2nnc(Cc3cc(OC)ccc3OC)o2)CC1	-5.4	-1.7	-10.7%	-4.1%	-10.8%	0.3%
CC(C)(C)c1oc(C(=O)O)cc1CN1CCOCC1	-3.6	-0.7	-5.0%	67.1%	-2.4%	1.0%
CCOC(=O)c1ccc(CNC(=O)c2n[nH]c(=O)c3ccccc23)o1	-7.0	2.4	5.1%	8.4%	1.1%	13.6%
Cc1ccc(S(=O)(=O)N2CCCCC2C(=O)O)s1 (stereo not given)	15.1	-1.3	12.2%	52.6%	?	-0.5%
CC(C)C(=O)N1CCN(c2ccc(NC(=O)c3ccc4c(c3)OCCO4)cc2Cl)CC1	-12.0	-2.1	-4.5%	4.65µM*	·	-3.2%
CCOC(=O)c1cc(NC(=O)CSc2nnc(CN3CCOCC3)n2C)ccc1Cl	·	·	-4.4%	·	·	·
COc1cccc(NC(=O)CN2CCN(S(=O)(=O)c3ccc(C(C)C)cc3)CC2)c1	-29.5	-2.5	-4.4%	11.7µM*	?	-4.6%
CCCCNC(=O)Oc1c(Br)cc2sc(=O)oc2c1Br	-13.9	1.7	·	19.3%	4.6%	?
O=C(CN(c1ccccc1Cl)S(=O)(=O)c1ccccc1)NC1CC2CCC1C2 (stereo not given)	·	·	-1.7%	·	·	·
COc1ccc(CNC(=O)CN2C(=O)NC(c3ccccc3)(c3ccccc3)C2=O)cc1OC	·	·	-7.3%[11.6 µM]	·	·	·
Oc1ccc(Cl)cc1CNc1cnc2ccccc2c1	31.7	14.5*	14.8%	2.62µM*	-22.4%	-2.0%
COc1cccc(/C=N/NC(=O)C(C)n2nnc3ccccc32)c1 (stereo not given)	22.5	25.0*	51.5%	3.1%	14.3%	5.8%
O=C1Nc2ccc(NS(=O)(=O)c3cccs3)c3cccc1c23	9.2	12.1	5.3%	10.4µM*	7.1%	5.2%
O=C(Nc1ccc(F)cc1F)c1csc(-c2cccs2)n1	117.6*	47.7*	1.0%	i	i	-4.1%
Cn1c(CCNC(=O)c2ccco2)nc2cc(NC(=O)NC3CCCCC3)ccc21	2.7	2.5	6.4%	·	56.5%	1.6%
COCCNCC(=O)Nc1nc(C)cs1	-3.3	1.7	54.0%	25.4%	15.2%	-0.1%
COc1ccc(C[C@H]2CN3C(=NC[C@@H]3Cc3ccc(O)cc3)N2CCNC(=O)c2ccc(C)c(Br)c2)cc1	-3.3	-3.9	-24.6%	1.17µM*	3.7µM*	-0.3%
CC1CCN(c2ccc3nnc(CCC(=O)Nc4cccc(F)c4)n3n2)CC1	-1.6	2.3	-2.8%	?	?	6.1%
SMILES	Shiga toxin inh	Cycloheximide cs	AMA1 RON2 block	Pf growth 96h	Pf growth 48h	SARS PLpro yeast
Cn1cc(/C=C2\C(=O)NC(=O)N(c3ccccc3)C2=O)c2ccccc21	-9.5	-5.3	35.7%	3.1%	22.9%	0.4%
O=C(CCc1nnc(Cc2c[nH]c3ccccc23)o1)NC1CCCC1	-0.6	-0.4	-3.9%	49.5%	6.0%	-0.2%
C=CCc1cc(/C=N/n2cnnc2)cc(OCC)c1O	15.4	-3.4	11.6%	8.28µM*	?	2.5%
Cc1ccc(-c2csc(NC(=O)c3ccc([N+](=O)[O-])o3)n2)cc1	19.3	11.7	-0.5%	2.62µM*	13.1µM*	-14.6%
CC(C)Cc1nc(N2CCN(C(=O)c3ccco3)CC2)c(C#N)c2c1CCC2	52.4	8.8	-21.8%	37.6%	2.33µM*	-12.7%
CC(C)=CC(=O)Nc1nnc(-c2ccccc2C)s1	76.9*	28.1*	5.3%	6.2%	63.0%	-0.1%
NC(=O)c1cc([N+](=O)[O-])ccc1NCc1ccccn1	·	·	86.4%	48.5%	?	1.5%
CC(=O)NCCc1nc2cc(NC(=O)c3ccc(Cl)cc3)ccc2n1C	64.3*	23.9*	15.1%	121.8%	207.6%	0.3%
COc1ccc(-c2[nH]ncc2/C=N\NC(=O)c2ccc(C(C)(C)C)cc2)cc1OC	76.0*	21.3*	66.1%	?	16.0%	8.9%
O=C(NCC(c1cccnc1)N1CCOCC1)Oc1ccccc1 (stereo not given)	74.7*	23.7*	7.3%	-6.3%	99.3%	-19.9%
O=C(CSc1ncccc1-c1nc2ccccc2[nH]1)Nc1ccc2c(c1)OCCO2	91.8*	67.7*	-8.4%	-25.5%	-3.7%	-4.5%
O=C(N/N=C/c1ccc(Br)s1)c1ccco1	91.4*	54.9*	13.4%	-3.4%	-25.7%	-0.8%
COc1ccc(-c2noc(CCC(=O)NCCN(C)Cc3ccccc3)n2)cc1	9.1	-1.9	-0.3%	52.3%	-2.1%	·
C[C@@H]1CN([C@@H](C)CO)C(=O)CCCn2nncc2CO[C@H]1CN(C)S(C)(=O)=O	·	·	21.8%	·	·	·
O=c1cc(CO)occ1OCc1cccc(F)c1	15.7	14.4	-4.5%	40.2%	45.1%	-13.6%
Cc1ccc2nc(/C(C#N)=C/c3ccc(O)c(O)c3)[nH]c2c1	91.8*	59.7*	48.3%	-2.3%	?	10.9%
COCCNC(=O)/C(C#N)=C/c1c(N2CCN(c3cccc(Cl)c3)CC2)nc2c(C)cccn2c1=O	-2.4	-6.7	-4.8%	?	13.1µM*	-2.6%
CSc1ccc(S(=O)(=O)N2CCC(C(=O)NC3CC3)CC2)cc1	2.8	-5.3	10.8%	-8.8%	4.15µM*	1.5%
COc1ccccc1CN(C)C(=O)c1cccc(S(=O)(=O)N2CCCc3ccccc32)c1	·	·	-16.3%	9.28µM*	7.38µM*	-3.4%
